Here are results for twelve molecules from PubChem BioAssay.

Usually inhibition stands for the drop in the measured response relative to a control, in per cent.

Structures are written as SMILES. Active and inactive are the calls of the source.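 The calls were made as follows: active = inhibition above 20% together with a positive visual image hit; inconclusive = visual image hit but inhibition not above 20%; inactive = no visual image hit.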

This test is described as follows: inhibitors of TNFa-induced NFkB p65 translocation, primary screen, imaging, HUVEC, MLSMR starter and 10KST1 sets (AID 438).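 Also: compound added about 3h40 before a 20 min TNFalpha stimulation.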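 As to inhibition: signal is the nuclear over cytoplasmic p65 intensity ratio per well.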 The following applies: HUVEC TNFa-induced p65 nuclear translocation; cell count: measured here: nuclei count (cytotoxicity indicator), at 2.08 µM; inhibition: at 2 µM, stronger effect = higher value, 0% TNFa-plus-vehicle, 100% no-TNFa wells.
For `O=C(O)CCCCCN1C(=O)CCC1=O`, the cell count turned out to be 376 and the inhibition is -5.6% (inactive).

`CC(=O)O[C@H]1C(=O)[C@]2(C)[C@H]([C@H](OC(=O)c3ccccc3)[C@]3(O)C[C@H](OC(=O)[C@H](O)[C@@H](NC(=O)c4ccccc4)c4ccccc4)C(C)=C1C3(C)C)[C@]1(OC(C)=O)CO[C@@H]1C[C@@H]2O`: the cell count is 508 and the inhibition was -11.8% (inactive).

In the case of `CC[N+](C)(C)Cc1ccccc1Br`, the cell count stood at 649 and the inhibition is -4.5% (inactive).

As for `O=C1C(CCS(=O)c2ccccc2)C(=O)N(c2ccccc2)N1c1ccccc1` (centres undefined), the inhibition is 4.4% (inactive) and the cell count worked out at 647.

With `Cc1ccc(N2C(=O)C3ON(c4ccccc4)C(c4ccncc4)C3C2=O)c(C)c1` (centres undefined), the inhibition is -7.9% (inactive) and the cell count came to 326.

Regarding `N#Cc1nc(-c2ccccc2Cl)oc1N1CCCCC1`, the cell count came to 419 and the inhibition was 6.4% (inactive).

Regarding `CC1=CC(c2ccccc2)n2nc(N3C(=O)C4CC=CCC4C3=O)nc2N1` (centres undefined), the inhibition is -3.2% (inactive) and the cell count amounted to 367.

For the molecule `CCN(CC)CCn1c(O)c(N=O)c2ccccc21`, the cell count was determined as 314 and the inhibition was -11.6% (inactive).

Turning to `Cc1ccc2nc(NCc3ccccc3)[nH]c2c1`, the inhibition was -2.3% (inactive) and the cell count amounted to 360.

For `COc1cccc(-c2nc(NC(C)(C)C)c3ccccc3n2)c1O`, the cell count is 394 and the inhibition is 0% (inactive).

For `O=C1C2ON(c3ccccc3)C(c3ccncc3)C2C(=O)N1c1ccc(Br)cc1` (centres undefined), the cell count was determined as 360 and the inhibition is -2.3% (inactive).

Take `CCC(=O)O[C@@H]1CC(=O)O[C@H](C)CC=CC=C[C@@H](O)[C@H](C)C[C@H](CC=O)[C@H](O[C@H]2O[C@H](C)[C@@H](O[C@H]3C[C@@](C)(O)[C@@H](OC(=O)CC)[C@H](C)O3)[C@H](N(C)C)[C@H]2O)[C@H]1OC`: the cell count worked out at 725 and the inhibition was -0.7% (inactive).
